Source: PubChem BioAssay

experiment: probe aCHRDL2 binding to arrayed compounds – biochemical, biotinylated probe, 635/667 nm fluorescence, primary screen (AID 1100); details: small-molecule microarray, higher = more signal

SMILES	composite z-score
CCCCC(=C=CC[C@@H](O)c1ccccc1OCCO)CCO	0.001
COc1ccc(C(O)C2C=CC3C(=O)NC(=O)C3N2Nc2ccccn2)c2ccccc12 (stereo unspecified)	0.108
COc1cc(CO)cc(I)c1O[C@H]1C=C(C(=O)NCCO)C[C@@H](N(CCN2CCOCC2)C(=O)C2CCOC2)[C@@H]1O (stereo partly specified)	-0.544
COC(=O)[C@@]1(Cc2ccc(F)cc2)[C@H]2c3cc(C(=O)N(C)C)n(Cc4ccc(S(C)(=O)=O)cc4)c3C[C@H]2CN1C(=O)c1ccccc1	0.899
CC(=O)n1cc(C(O)C2C=CC3C(=O)N(C)C(=O)C3N2Nc2ccccc2)c2ccccc21 (stereo unspecified)	1.18
O=C1O[C@H](c2ccccc2)[C@H](c2ccccc2)N2[C@H]1[C@@H](C(=O)NC[C@H](O)c1ccccc1)[C@]1(C(=O)Nc3ccccc31)[C@H]2c1ccc(OCCO)cc1	0.672
C=C(CCCC)C(=O)CC[C@H](OC(C)=O)c1cccc(OCCO)c1	-0.193
COCCOC(=O)N1C(=O)[C@@]2(c3cc(C#CC4=CCCCC4)ccc31)[C@H](C(=O)Nc1nc3ccccc3s1)[C@H]1C(=O)O[C@H](c3ccccc3)[C@H](c3ccccc3)N1[C@@H]2c1ccccc1OCCO	0.4
CN1C(=O)C2C=CC(C(O)c3cc(C(F)(F)F)cc(C(F)(F)F)c3)N(N3CCCCC3)C2C1=O (stereo unspecified)	1.01
CN(C)C(=O)[C@@]1(Cc2ccccc2)N=C(c2ccc(OCCCO)cc2)O[C@H]1c1ccccc1N=[N+]=[N-]	0.914
[N-]=[N+]=NCc1ccccc1[C@@H]1OC(c2ccc(OCCCO)cc2)=N[C@]1(CCS(=O)(=O)c1ccccc1)C(=O)NCc1ccccc1	0.993
